PubChem BioAssay (NCI)
This is part of a sample that, as a whole, favours compounds with a hit. Of some 83,000 tested, about 20% had one in any assay.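 Method: cells in 96-well plates; compound added at one concentration; 48 h incubation; percent growth measured; values under 10 scored active.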 A number with no mark means an inactive call. Active and inactive are the calls of the source.

Assays:
Assay in all cases: NCI-60 one-dose screen, 48 h (100 = growth as untreated, 0 = no growth, -100 = all killed)
Settings in all cases: 10 µM unless noted
[1] = tested on: T-47D breast
[2] = tested on: BT-549 breast
[3] = tested on: MDA-MB-435 melanoma
[4] = tested on: SW-620 colon
[5] = tested on: MCF7 breast
[6] = tested on: HCT-116 colon
[7] = tested on: HCC-2998 colon
[8] = tested on: KM12 colon

Row | Structure (SMILES) | growth [1] | growth [2] | growth [3] | growth [4] | growth [5] | growth [6] | growth [7] | growth [8]
1 | CCNCCNc1c(C)c(-c2ccc(C(F)(F)F)cc2)c(C#N)c2nc3ccccc3n12 | 82.6% | 75.5% | 65.2% | 93.6% | 76.2% | 93.4% | 99.4% | 97%
2 | CCCCCCCCCCCCCC[n+]1ccc2c(C)c3c(c(C)c2c1)c1cc(O)ccc1n3CC | -25.5% (active) | -74.3% (active) | -92.6% (active) | -72.2% (active) | -70.3% (active) | -79.4% (active) | -64.6% (active) | -67.3% (active)
3 | Cc1ccc(-c2nnc(SCc3nc(N)nc(Nc4ccccc4F)n3)n2-c2ccccc2)cc1 | 85% | 97.9% | 99.6% | 93.6% | 94.9% | 98.4% | 126% | 101%
4 | COc1cc2ncnc(Nc3ccc(S(=O)(=O)Nc4cc(C)on4)cc3)c2cc1OCCCN1CCOCC1 | 84.4% | 91.6% | 106% | 106% | 96.1% | 102% | 107% | 103%
5 | CCCCC/C=C/CCC(=O)N[C@H]1[C@H](Oc2c3cc4cc2Oc2ccc(cc2Cl)[C@@H](O[C@@H]2O[C@H](CO)[C@@H](O)[C@H](O)[C@H]2NC(C)=O)[C@@H]2NC(=O)[C@H](NC(=O)[C@@H]4NC(=O)[C@H]4NC(=O)[C@@H](Cc5ccc(c(Cl)c5)O3)NC(=O)[C@@H](N)c3ccc(O)c(c3)Oc3cc(O)cc4c3)c3ccc(O)c(c3)-c3c(O[C@H]4O[C@H](CO)[C@@H](O)[C@H](O)[C@@H]4O)cc(O)cc3[C@H](C(=O)O)NC2=O)O[C@H](CO)[C@H](O)[C@@H]1O | 119% | 107% | 100% | 102% | 98.5% | 101% | 101% | 111%
6 | O=c1ccc2c(ccc3ncccc32)o1 | 94.6% | 116% | 116% | 115% | 95.7% | 113% | 107% | 107%
7 | COc1cc2nc3cc([N+](=O)[O-])ccc3c(NCCCNCCO)c2cc1OC | -30.1% (active) | -73.4% (active) | -100% (active) | -25% (active) | -28.5% (active) | -33.7% (active) | -47.9% (active) | -33.6% (active)
8 | O=C(NS(=O)(=O)c1ccccc1)n1cc(-c2ccncc2)c(-c2cc(O)cc(Cl)c2)n1 | 90.1% | 101% | 66.6% | 123% | 102% | 91.7% | 128% | 99.5%
9 | FC(F)(F)c1cc(N2CCCCC2)nc(NCCCNc2ccnc3cc(Cl)ccc23)n1 | 37.7% | 61.2% | 76% | 94.3% | 43.7% | 39.3% | 37.5% | 64.7%
10 | CCOC(=O)CCC(=O)P(=O)(O)O | 98.6% | 101% | 125% | 96.5% | 110% | 86.2% | 99.8% | 112%
11 | C#Cc1c(I)n(C2OC(CO[Si](C)(C)C(C)(C)C)C3OC(C)(C)OC32)c(=O)[nH]c1=O (configuration not stated) | -69.3% (active) | 98.5% | 81.2% | -98.3% (active) | 42.1% | -49.6% (active) | -75.7% (active) | 105%
12 | NCCCCCNc1noc(Cc2c[nH]c3cc(Br)ccc23)n1 | 25.9% | 44.9% | -37% (active) | 18.6% | 21.8% | 23% | 64% | 23.9%
13 | C/C=C(/C)C(=O)O[C@@H]1CC(C)(C)CC2C34OC(=O)[C@@]21CC[C@@]3(C)[C@]1(C)CCC2C(C)(C)C(=O)CC[C@]2(C)C1C[C@@H]4O (some centres not stated) | 46.8% | 43.3% | 70.9% | 38.8% | 66.7% | 29.5% | 73.1% | 51.5%
14 | C=CCn1c(SCC(=O)Nc2ccc(C(=O)/C=C/c3ccc(Cl)cc3)cc2)nnc1-c1ccccc1 | 73% | 71.3% | 77.5% | 98.4% | 24.4% | -78.6% (active) | 96.4% | 85.2%
15 | COc1cccc(NC(=O)c2sc3nc(C)c(C(=O)c4ccccc4)cc3c2N)c1 | 88.6% | 91.8% | 29.9% | 91.4% | 69.5% | 95.9% | 109% | 88%
16 | CCOC(=O)c1c2c(n3ccc(NC(=O)CCN4CCCC4)cc13)C(=O)c1ncccc1C2=O | -43.9% (active) | -73.8% (active) | -68.5% (active) | -82.9% (active) | -66.6% (active) | -82.8% (active) | -83.5% (active) | -89.4% (active)
17 | c1ccc(Cn2cc3c(c2)-c2nc(Nc4ccccc4)ncc2CC3)cc1 | 74.3% [100 µM] | 87.6% [100 µM] | 96% [100 µM] | 92% [100 µM] | 70.5% [100 µM] | 80.6% [100 µM] | 99.9% [100 µM] | 87% [100 µM]
18 | Clc1ccc2c(NCCCn3cnc4c(N5CCCC5)nc(Cl)nc43)ccnc2c1 | 85.6% | 97.7% | 101% | 103% | 91.9% | 93.4% | 108% | 98.1%
19 | CC(C)CCc1nc2ccc(NCc3ccc(OCCN4CCC(C)CC4)cc3)cc2[nH]1 | 97% | 77.1% | 89.2% | 89.3% | 62.3% | 65.1% | 42.7% | 87.6%
20 | CCCN1C2CCC1/C(=C\c1ccc(OC)cc1)C(=O)/C2=C/c1ccc(OC)cc1 | 45.3% | 87.2% | 63.5% | 90.4% | 75.8% | 61.9% | 91.9% | 74.2%
21 | Nc1ncc(-c2ccc3ncnc(N4CCc5ccc(Cl)cc54)c3c2)cn1 | -7.59% (active) | -25% (active) | 7.35% (active) | 0.122% (active) | 10.6% | -30.6% (active) | 5.87% (active) | 6.87% (active)
22 | C#Cc1cccc(Nc2nc(Cl)nc3cc(NC(=O)CCl)ccc23)c1 | -44.7% (active) | -89.3% (active) | -76.7% (active) | -77.8% (active) | -49.5% (active) | -90.1% (active) | -84% (active) | -62.5% (active)
23 | CNc1nc2ncc(-c3c(C)noc3C)cc2n1Cc1ccccc1 | 54.1% | 60.2% | 45.7% | 71.8% | 18.6% | 26% | 63.4% | 62.1%
24 | Cc1c(CC(=O)Nc2ccccc2)nnn1-c1ccccc1 | 101% | 112% | 115% | 110% | 99.6% | 106% | 102% | 108%
25 | CCOC(=O)C1=CCC(n2cc(F)c(=O)[nH]c2=O)O1 (configuration not stated) | 98.5% | 107% | 110% | 89.9% | 93.1% | 96.7% | 103% | 88.3%
26 | O=C(/C=C/c1ccco1)c1ccc(Nc2ccnc3cc(Cl)ccc23)cc1 | 83.7% | 88.5% | 92.5% | 86.3% | 56.1% | 33.7% | 60.7% | 80.2%
27 | CCCn1cnc2c(c1=N)C(c1ccc(Cl)cc1)c1sc3c(F)cccc3c1O2 (configuration not stated) | 64.6% | 105% | 77.7% | 55.5% | 32.3% | 57.8% | -20% (active) | 66.6%
28 | COc1ccc(/C=N/NC(=O)Cn2nnc3ccccc32)cc1 | 92.1% | 107% | 98.2% | 92.9% | 86.4% | 93.7% | 116% | 90.7%
29 | Cn1ccnc1C(=O)/C=C/c1ccc(C(=O)Nc2ccccc2F)cc1 | 38.3% | -13.2% (active) | 1.95% (active) | 13.5% | 13.4% | 8.83% (active) | 88% | 13.8%
